# Assay results from PubChem BioAssay.
# Records with an inconclusive call do not appear. The source made the active and inactive calls.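 How the source made its calls, unless noted: active means efflux inhibition above 0.42, the validation set average plus 4 SD; inconclusive means no clear call, values can overlap the other calls; inactive means the rest.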
# Tests used:
# [1] = yeast TOR pathway RPL19A-GFP modulators, primary screen, cell-based, S. cerevisiae, multiplex flow cytometry (AID 1862; in the data active means percent of DMSO control GFP below about 86%;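 further: lower values mimic rapamycin by blocking the RPL19A rise seen in DMSO cells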); conditions: S. cerevisiae RPL19A-GFP strain, flow cytometry fluorescence, 3 h; at 10 µM; stronger effect = lower value
# [2] = modulators of MEP2-GFP levels in yeast, primary screen, S. cerevisiae, multiplex flow cytometry (AID 1867;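 active means GFP response, as percent of the DMSO control, above the screen-wide mean plus 3 SD, about 139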;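 further: median GFP channel fluorescence of barcode-gated MEP2-GFP cells measured by flow cytometry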); conditions: S. cerevisiae MEP2-GFP strain, 3 h, at 10 µM, stronger effect = higher value, 100% means same as DMSO wells
# [3] = modulators of CIT2-GFP expression in yeast, primary screen, S. cerevisiae, GFP fusion, multiplex flow cytometry (AID 1870;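 active means percent response above a set limit, the screen-wide mean plus 3 SD, cut at about 130% in these data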;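 further: barcoded CIT2-GFP strain pooled with four other GFP strains with rapamycin as positive control; median GFP fluorescence per well over plate mean of DMSO wells so 100% = DMSO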); conditions: 3 h, at 10 µM, stronger effect = higher value
# [4] = modulators of LAP4-GFP expression in yeast, primary screen, S. cerevisiae, multiplex flow cytometry (AID 1873;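 active means GFP signal, as percent of the solvent control, above the screen mean plus 3 SD, about 149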); conditions: 3 h, at 10 µM, stronger effect = higher value
# [5] = modulators of AGP1-GFP expression in yeast TOR pathway, primary screen, cell-based, multiplex flow cytometry, S. cerevisiae (AID 1887;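 active means GFP signal above the screen-wide mean plus 3 SD, that is over about 124.5% of the solvent control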;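 further: AGP1-GFP fusion strain of S. cerevisiae within a five-strain barcoded multiplex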); conditions: 3 h, at 10 µM, stronger effect = higher value
# [6] = inhibitors of CD8+ T cell-vesicle binding, pilot screen, LFA-1/ICAM-1 modulator project, MLPCN validation set, flow cytometry (AID 2523;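 active means response below a set limit, under 55% cells CD8-positive and vesicle-bound, and CD8 cells' 90th-percentile brightness under 279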;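 on vesicle binding response: mean PE anti-B7-1 fluorescence of CD8+ cells relative to row control; 100% = QL9-loaded vesicles with DMSO vehicle in the same plate row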); conditions: 2C mouse CD8+ T cells, at 7 µM, stronger effect = lower value; double positive events: measured here: CD8+/vesicle+ event percentage
# [7] = target: Integrin beta-1 (Homo sapiens) + Integrin alpha-4 (Homo sapiens) (UniProt P13612+P05556); test: inhibition of HUTS-21 binding to VLA-4, pilot screen, VLA-4 allosteric modulator project, U937 cells, HUTS-21 mAb, flow cytometry, validation set (AID 2674;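 active means inhibition above 50%, about 3 SD of the validation set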;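 further: antibody binding induced by the VLA-4 ligand LDV present at three times its Kd; 0% = LDV ligand with antibody and no compound and 100% = antibody without LDV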); conditions: HUTS-21 LIBS mAb binding, at 6.7 µM, stronger effect = higher value, binding induced by LDV ligand
# Chain of Integrin beta-1 (Homo sapiens) + Integrin alpha-4 (Homo sapiens) (P05556 whole entry, looked up): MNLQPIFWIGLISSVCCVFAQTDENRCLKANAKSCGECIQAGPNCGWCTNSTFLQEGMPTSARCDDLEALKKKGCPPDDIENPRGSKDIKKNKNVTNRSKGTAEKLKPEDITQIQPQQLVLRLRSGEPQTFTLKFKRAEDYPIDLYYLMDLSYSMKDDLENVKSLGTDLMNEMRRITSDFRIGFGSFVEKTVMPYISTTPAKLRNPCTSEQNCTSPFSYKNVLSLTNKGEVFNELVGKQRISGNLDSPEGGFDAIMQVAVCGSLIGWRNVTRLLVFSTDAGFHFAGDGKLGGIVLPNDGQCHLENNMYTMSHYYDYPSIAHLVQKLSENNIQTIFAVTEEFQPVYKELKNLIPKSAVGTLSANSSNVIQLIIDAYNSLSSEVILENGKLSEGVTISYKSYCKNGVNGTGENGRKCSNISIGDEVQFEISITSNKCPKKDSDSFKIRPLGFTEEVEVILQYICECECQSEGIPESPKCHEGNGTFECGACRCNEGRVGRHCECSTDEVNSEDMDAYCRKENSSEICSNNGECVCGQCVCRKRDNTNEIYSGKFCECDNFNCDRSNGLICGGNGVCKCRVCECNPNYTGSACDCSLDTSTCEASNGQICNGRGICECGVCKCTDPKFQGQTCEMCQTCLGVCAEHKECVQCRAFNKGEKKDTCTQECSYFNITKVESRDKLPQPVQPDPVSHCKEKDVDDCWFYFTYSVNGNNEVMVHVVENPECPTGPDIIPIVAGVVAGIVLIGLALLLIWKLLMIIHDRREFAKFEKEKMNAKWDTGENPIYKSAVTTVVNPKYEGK
# Chain of Integrin beta-1 (Homo sapiens) + Integrin alpha-4 (Homo sapiens) (P13612 whole entry, looked up): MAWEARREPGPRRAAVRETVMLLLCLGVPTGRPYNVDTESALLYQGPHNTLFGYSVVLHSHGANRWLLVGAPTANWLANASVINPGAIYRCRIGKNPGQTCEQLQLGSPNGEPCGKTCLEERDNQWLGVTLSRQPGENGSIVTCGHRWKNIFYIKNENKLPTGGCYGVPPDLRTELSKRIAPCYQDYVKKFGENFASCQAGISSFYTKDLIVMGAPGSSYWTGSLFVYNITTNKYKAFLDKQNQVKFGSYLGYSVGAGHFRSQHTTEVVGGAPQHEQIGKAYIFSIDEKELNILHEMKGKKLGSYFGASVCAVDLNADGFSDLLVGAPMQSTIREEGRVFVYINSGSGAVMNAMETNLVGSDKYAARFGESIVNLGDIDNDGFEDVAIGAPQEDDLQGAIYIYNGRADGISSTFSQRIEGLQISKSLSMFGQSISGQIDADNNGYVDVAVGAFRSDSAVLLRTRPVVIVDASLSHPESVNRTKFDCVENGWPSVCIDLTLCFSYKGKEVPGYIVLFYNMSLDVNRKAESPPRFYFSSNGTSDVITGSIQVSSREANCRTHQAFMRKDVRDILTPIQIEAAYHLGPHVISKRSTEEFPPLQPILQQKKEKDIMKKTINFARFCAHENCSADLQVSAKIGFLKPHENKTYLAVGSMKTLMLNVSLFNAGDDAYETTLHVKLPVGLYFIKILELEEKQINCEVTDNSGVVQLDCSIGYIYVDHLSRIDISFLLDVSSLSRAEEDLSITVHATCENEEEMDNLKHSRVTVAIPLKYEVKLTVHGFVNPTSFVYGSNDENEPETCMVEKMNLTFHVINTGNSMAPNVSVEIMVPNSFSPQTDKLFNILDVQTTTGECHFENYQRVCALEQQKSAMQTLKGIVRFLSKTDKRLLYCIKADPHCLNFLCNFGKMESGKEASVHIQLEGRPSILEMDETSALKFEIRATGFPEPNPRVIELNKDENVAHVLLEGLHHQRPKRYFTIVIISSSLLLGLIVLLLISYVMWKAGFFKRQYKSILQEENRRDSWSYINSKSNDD
# [8] = superoxide lowering in aged yeast cells, pilot screen, validation compound set (AID 2706;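 active means superoxide response below 65% of plate, a cut near 3 SD across the whole screen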;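 further: yeast exposed to compound for one week at 30 degrees C before staining; 100% = mean of all compound wells on the same plate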); conditions: S. cerevisiae aging, superoxide DHE fluorescence; at 10 µM; stronger effect = lower value
# [9] = target: Beta-adrenergic receptor kinase 1 (Homo sapiens) (UniProt P25098); test: GRK2 binders displacing RNA aptamer, biochemical, validation, human GRK2, bead flow cytometry (AID 488806;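 active means aptamer binding inhibition above 30%, about 3 SD of noise from non-fluorescent compounds; inactive means inhibition at or below 30%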); conditions: bead-bound GRK2, FAM-aptamer displacement, at 10 µM, stronger effect = higher value
# Chain of Beta-adrenergic receptor kinase 1 (Homo sapiens) (P25098 whole entry, looked up): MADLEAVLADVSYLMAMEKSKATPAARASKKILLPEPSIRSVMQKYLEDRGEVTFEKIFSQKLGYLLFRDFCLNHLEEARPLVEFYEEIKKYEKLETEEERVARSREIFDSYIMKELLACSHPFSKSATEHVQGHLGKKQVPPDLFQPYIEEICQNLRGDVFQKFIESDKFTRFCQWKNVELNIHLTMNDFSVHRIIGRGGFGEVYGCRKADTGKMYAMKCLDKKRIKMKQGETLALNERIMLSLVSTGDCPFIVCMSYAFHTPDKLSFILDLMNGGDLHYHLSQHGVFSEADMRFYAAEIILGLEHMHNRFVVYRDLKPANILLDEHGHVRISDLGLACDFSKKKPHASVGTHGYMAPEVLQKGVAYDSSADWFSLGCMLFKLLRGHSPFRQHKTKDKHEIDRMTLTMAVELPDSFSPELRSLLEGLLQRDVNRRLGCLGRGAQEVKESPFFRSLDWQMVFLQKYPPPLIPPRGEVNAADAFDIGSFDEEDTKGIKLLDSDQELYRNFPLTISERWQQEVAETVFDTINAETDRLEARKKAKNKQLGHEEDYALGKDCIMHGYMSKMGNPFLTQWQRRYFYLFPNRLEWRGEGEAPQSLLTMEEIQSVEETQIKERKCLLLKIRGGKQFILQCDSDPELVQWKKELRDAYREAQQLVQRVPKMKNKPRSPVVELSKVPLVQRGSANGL
# [10] = target: Beta-2 adrenergic receptor (Homo sapiens) (UniProt P07550); test: beta2AR agonists driving receptor internalization, pilot screen, cell-based, FAP fluorogen, flow cytometry, validation set (AID 504459;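 active means percent response above 42, roughly 3 SD of non-fluorescent test compounds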;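 further: agonist-driven loss of surface beta2AR via internalization measured by FAP dye flow cytometry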); conditions: Am2.2-beta2AR cells, FAP surface receptor flow cytometry; at 10 µM; stronger effect = higher value
# Chain of Beta-2 adrenergic receptor (Homo sapiens) (P07550 whole entry, looked up): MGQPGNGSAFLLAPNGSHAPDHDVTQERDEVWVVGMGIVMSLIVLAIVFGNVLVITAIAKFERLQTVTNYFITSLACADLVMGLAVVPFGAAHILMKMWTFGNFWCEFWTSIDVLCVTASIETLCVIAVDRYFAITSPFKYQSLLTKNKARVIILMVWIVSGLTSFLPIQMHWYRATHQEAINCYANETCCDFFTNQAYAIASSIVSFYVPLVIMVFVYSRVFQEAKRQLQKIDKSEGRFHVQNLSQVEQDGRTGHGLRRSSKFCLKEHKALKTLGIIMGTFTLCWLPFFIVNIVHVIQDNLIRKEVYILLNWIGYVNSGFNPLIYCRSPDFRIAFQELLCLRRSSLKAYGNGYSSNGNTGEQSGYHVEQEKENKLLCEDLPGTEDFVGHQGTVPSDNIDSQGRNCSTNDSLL
# [11] = target: AP-2 complex subunit beta (Homo sapiens) (UniProt P63010); test: inhibitors of arrestin peptide binding to AP2, pilot screen, biochemical, validation set, GST-AP2 beads, flow cytometry (AID 504541;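 active means inhibition above 54%, about 3 SD of non-fluorescent compounds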;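 further: AP2 carries R879A mutation and is captured from E. coli lysate; bead-bound FITC arrestin peptide fluorescence measuring arrestin peptide binding to AP2; 0% = DMSO wells and 100% = excess unlabeled arrestin peptide control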); conditions: FITC arrestin peptide, at 10 µM, stronger effect = higher value, AP2 beta2 appendage fragment, R879A mutant
# Chain of AP-2 complex subunit beta (Homo sapiens) (P63010 whole entry, looked up, the tested form may be a part, one chain of several): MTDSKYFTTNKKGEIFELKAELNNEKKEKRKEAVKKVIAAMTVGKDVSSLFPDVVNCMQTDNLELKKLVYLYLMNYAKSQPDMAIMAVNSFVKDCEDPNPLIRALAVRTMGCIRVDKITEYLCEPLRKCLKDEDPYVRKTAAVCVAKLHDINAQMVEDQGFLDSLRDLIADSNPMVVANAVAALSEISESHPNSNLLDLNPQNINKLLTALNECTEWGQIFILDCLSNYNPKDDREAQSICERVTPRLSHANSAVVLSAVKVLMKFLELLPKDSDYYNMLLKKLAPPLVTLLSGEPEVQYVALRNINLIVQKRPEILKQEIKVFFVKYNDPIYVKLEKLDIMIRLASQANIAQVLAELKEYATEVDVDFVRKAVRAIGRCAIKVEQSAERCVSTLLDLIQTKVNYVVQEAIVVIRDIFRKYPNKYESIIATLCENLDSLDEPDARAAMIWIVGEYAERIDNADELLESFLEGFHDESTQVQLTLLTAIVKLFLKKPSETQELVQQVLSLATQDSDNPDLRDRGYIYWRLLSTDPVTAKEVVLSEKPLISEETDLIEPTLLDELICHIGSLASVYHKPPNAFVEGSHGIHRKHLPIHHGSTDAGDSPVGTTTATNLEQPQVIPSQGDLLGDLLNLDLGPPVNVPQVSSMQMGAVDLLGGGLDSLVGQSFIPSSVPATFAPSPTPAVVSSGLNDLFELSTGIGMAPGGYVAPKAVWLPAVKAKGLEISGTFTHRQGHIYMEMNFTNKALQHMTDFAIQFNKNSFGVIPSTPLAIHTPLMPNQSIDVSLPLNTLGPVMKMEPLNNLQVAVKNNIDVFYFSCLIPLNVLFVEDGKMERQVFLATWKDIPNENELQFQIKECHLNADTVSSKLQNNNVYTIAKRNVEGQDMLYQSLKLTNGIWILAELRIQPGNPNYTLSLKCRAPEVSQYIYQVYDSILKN
# [12] = yeast V-ATPase proton transport modulators, S. cerevisiae, pHLuorin, HTS validation (AID 504600; in the data active means response above about 15%;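 further: plate controls were DMSO for no effect and reference compound for full effect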); conditions: S. cerevisiae pHLuorin cytosolic pH, at 10 µM, stronger effect = higher value
# [13] = system: anti-desmoglein-3 scFv antibody binding to human DSG3; test: inhibitors of anti-DSG3 scFv binding to DSG3, pilot screen, biochemical, validation compound set, bead-based, flow cytometry (AID 588368;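 active means binding below the plate cutoff, the plate median minus 3 SD, with a reading above zero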;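 further: signal is the median channel fluorescence of bead-bound GFP antibody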); conditions: Protein G beads, DSG3-Fc, scFv-GFP binding, at 10 µM, stronger effect = lower value
# [14] = inhibitors of fungal efflux pumps CDR1, CDR2, MDR1, pilot screen, validation compound set, multiplex, phenotypic (AID 588506);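 further: Nile Red retained in cells so higher fluorescence means more efflux inhibition; 0 = negative control wells and 1 = enniatin B 25 µM full block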; conditions: S. cerevisiae pump-expressing triplex, Nile Red efflux flow cytometry; at 10 µM; stronger effect = higher value; the pumps come from Candida albicans
# [15] = target: ATP-binding cassette sub-family B member 6 (Homo sapiens) (UniProt Q9NP58); test: ABCB6 transporter inhibitors, pilot screen, K562-ABCB6 cells, flow cytometry, validation set (AID 588550;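 active means inhibition above the screen-wide mean plus 3 SD, about 51%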;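 further: 0% = DMSO wells and 100% = benzethonium chloride 70 µM positive control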); conditions: K562-ABCB6 porphyrin accumulation, 1 h, at 10 µM, stronger effect = higher value
# Chain of ATP-binding cassette sub-family B member 6 (Homo sapiens) (Q9NP58 whole entry, looked up): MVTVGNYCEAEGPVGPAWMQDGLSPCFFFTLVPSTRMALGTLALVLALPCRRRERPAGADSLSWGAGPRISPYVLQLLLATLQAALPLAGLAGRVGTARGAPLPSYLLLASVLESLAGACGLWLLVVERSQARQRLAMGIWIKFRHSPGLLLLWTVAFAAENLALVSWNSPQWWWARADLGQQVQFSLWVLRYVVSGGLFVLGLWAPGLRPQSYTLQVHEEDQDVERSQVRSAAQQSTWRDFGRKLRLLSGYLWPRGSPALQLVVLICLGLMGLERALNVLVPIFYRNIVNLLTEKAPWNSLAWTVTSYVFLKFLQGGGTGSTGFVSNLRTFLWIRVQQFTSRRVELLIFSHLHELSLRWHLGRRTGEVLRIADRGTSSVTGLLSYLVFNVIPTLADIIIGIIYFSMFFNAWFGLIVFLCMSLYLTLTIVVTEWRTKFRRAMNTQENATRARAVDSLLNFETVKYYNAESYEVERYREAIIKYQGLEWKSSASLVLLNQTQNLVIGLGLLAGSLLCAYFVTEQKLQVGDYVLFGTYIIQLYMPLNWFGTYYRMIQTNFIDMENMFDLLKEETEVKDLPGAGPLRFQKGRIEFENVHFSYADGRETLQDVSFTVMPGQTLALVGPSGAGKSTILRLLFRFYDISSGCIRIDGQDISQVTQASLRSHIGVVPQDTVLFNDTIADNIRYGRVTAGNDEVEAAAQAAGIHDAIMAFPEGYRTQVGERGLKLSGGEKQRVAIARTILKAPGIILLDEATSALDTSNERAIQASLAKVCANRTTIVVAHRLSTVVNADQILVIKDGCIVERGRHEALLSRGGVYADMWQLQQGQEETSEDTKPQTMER
# [16] = promoters of myeloid differentiation in arrested cells, primary screen, cell-based, GFP/MAC1 double positive, flow cytometry, validation set (AID 588685;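 active means differentiation response of at least 50%, scaled between solvent and reference control, from cells with both markers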;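 further: compound exposure lasts four days before antibody staining and flow analysis; 0% = DMSO wells and 100% = 5 µM fulvestrant positive control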); conditions: ER-HoxA9 marrow cells, stronger effect = higher value, normalized: vehicle 0, fulvestrant 100
SMILES,percent of DMSO control GFP [1],GFP response vs DMSO [2],percent response of DMSO control [3],GFP response vs DMSO [4],"GFP response, % of DMSO [5]",double positive events [6] [%],vesicle binding response [6],inhibition [7],superoxide response (% of plate) [8],aptamer binding inhibition [9],response [10],inhibition [11],response [12],binding (% of control) [13],efflux inhibition (fraction of control) [14],inhibition [15],differentiation response [16]
COc1ccc(/C=C/C(=O)NC(=S)NN2CCCCC2c2cccnc2)cc1 (stereo unspecified),106% (inactive),99.7% (inactive),102% (inactive),107% (inactive),109% (inactive),66.3,199% (inactive),-2.43% (inactive),95.5% (inactive),-3% (inactive),-5.93% (inactive),12.7% (inactive),0.36% (inactive),104% (inactive),0.33 (inactive),2% (inactive),-4.57% (inactive)
CC12CN3CC(C)(CN(C1)C3c1ccc([N+](=O)[O-])o1)C2 (stereo unspecified),102% (inactive),101% (inactive),95.4% (inactive),96% (inactive),91.5% (inactive),64.6,1050% (inactive),12% (inactive),111% (inactive),5% (inactive),-5.46% (inactive),1.92% (inactive),2.45% (inactive),93.8% (inactive),-0.1 (inactive),-9% (inactive),7.09% (inactive)
O=C1CC2(CCCC2)CC(=O)N1CCCCN1CCN(c2ncccn2)CC1,102% (inactive),104% (inactive),96.6% (inactive),91.4% (inactive),106% (inactive),64.3,1050% (inactive),7.85% (inactive),101% (inactive),3% (inactive),-19.5% (inactive),-0.56% (inactive),2.1% (inactive),101% (inactive),0.21 (inactive),9% (inactive),12% (inactive)
CC1(C)C(=O)OC(/C=C\c2ccccc2)C(C)(C)C1=O (stereo unspecified),98.4% (inactive),101% (inactive),95.7% (inactive),112% (inactive),107% (inactive),64.8,160% (inactive),1.44% (inactive),80.2% (inactive),6% (inactive),-19.9% (inactive),6.83% (inactive),-6.88% (inactive),97.3% (inactive),-0.09 (inactive),3% (inactive),4.86% (inactive)
Cc1ccccc1NC(=O)c1c(C)cc(=O)oc1C,106% (inactive),101% (inactive),113% (inactive),84.8% (inactive),99.2% (inactive),67.4,771% (inactive),5.77% (inactive),83.4% (inactive),4% (inactive),-4.18% (inactive),-11.4% (inactive),1.91% (inactive),92.7% (inactive),-0.2 (inactive),-3% (inactive),-1.71% (inactive)
CCOc1ccc(C(=O)NCC2(c3ccccc3)CCOCC2)cc1,99.8% (inactive),97.7% (inactive),108% (inactive),105% (inactive),108% (inactive),63.3,172% (inactive),-13.2% (inactive),95.9% (inactive),-4% (inactive),-2.34% (inactive),-4.75% (inactive),-1% (inactive),107% (inactive),-0.11 (inactive),11% (inactive),10.1% (inactive)
CCc1cc(-c2[nH]ncc2-c2ccc3c(c2)OCO3)c(O)cc1O,99.8% (inactive),102% (inactive),105% (inactive),95.1% (inactive),99.5% (inactive),58.3,13.8% (inactive),9.71% (inactive),92.1% (inactive),3% (inactive),4.41% (inactive),-19.7% (inactive),0.5% (inactive),107% (inactive),-0.34 (inactive),4% (inactive),-3.4% (inactive)
CC(C)=CC/C=C1\CCC(C(=O)O)C(C(=O)O)C1 (stereo unspecified),89.5% (inactive),123% (inactive),95.2% (inactive),81.4% (inactive),87.5% (inactive),63.2,160% (inactive),-14.9% (inactive),91.6% (inactive),6% (inactive),-0.75% (inactive),-6.38% (inactive),1.64% (inactive),103% (inactive),-0.35 (inactive),14% (inactive),-2.46% (inactive)
CC(CN1c2ccccc2Sc2ccccc21)N(C)C (stereo unspecified),92.4% (inactive),117% (inactive),111% (inactive),78.1% (inactive),94.9% (inactive),74.2,363% (inactive),-2.27% (inactive),84.2% (inactive),-3% (inactive),-2.04% (inactive),1.26% (inactive),-2.78% (inactive),97.2% (inactive),-0.53 (inactive),10% (inactive),-1.64% (inactive)
COc1cc(C(=O)N/C(=C\c2cn(C)c3ccccc23)C(=O)NCCCO)cc(OC)c1OC,102% (inactive),94.1% (inactive),107% (inactive),75.2% (inactive),88% (inactive),56.3,215% (inactive),11.9% (inactive),99.7% (inactive),2% (inactive),5% (inactive),-0.03% (inactive),11.1% (inactive),100% (inactive),0.3 (inactive),7% (inactive),-15.2% (inactive)
CC(=O)[C@@H]1[C@@H](C(=O)c2ccc(C)cc2)[C@]2(C(=O)Nc3ccccc32)[C@H]2C=Cc3cc(F)ccc3N12,97.4% (inactive),102% (inactive),90.1% (inactive),117% (inactive),100% (inactive),61.3,161% (inactive),-119% (inactive),112% (inactive),4% (inactive),40.7% (inactive),4.08% (inactive),-5.02% (inactive),98.9% (inactive),-0.03 (inactive),2% (inactive),8.8% (inactive)
Cc1ccc(C(=O)O)cc1NC(=O)c1cccs1,100% (inactive),107% (inactive),99.3% (inactive),99.4% (inactive),98.6% (inactive),64.1,206% (inactive),-17.5% (inactive),109% (inactive),8% (inactive),4.14% (inactive),-1.98% (inactive),-0.65% (inactive),100% (inactive),0.04 (inactive),10% (inactive),0.41% (inactive)
COc1ccc(CCN(C)CCCC(C#N)(c2cc(OC)c(OC)c(OC)c2)C(C)C)cc1OC (stereo unspecified),100% (inactive),99.3% (inactive),111% (inactive),82.8% (inactive),98.6% (inactive),57.7,239% (inactive),11% (inactive),86% (inactive),1% (inactive),-12.7% (inactive),-7.98% (inactive),0.22% (inactive),99.8% (inactive),-0.01 (inactive),9% (inactive),3.18% (inactive)
COC(=O)c1ccccc1NC(=O)c1ccc(COc2ccc3c(c2)CCC3)cc1,99.6% (inactive),99.3% (inactive),90.8% (inactive),105% (inactive),94.8% (inactive),64.4,521% (inactive),7.85% (inactive),82.8% (inactive),5% (inactive),-3.71% (inactive),0.16% (inactive),-3.9% (inactive),98.9% (inactive),0.46 (active),-3% (inactive),1.22% (inactive)
CNc1c2c(nn1C)CCCC2,104% (inactive),97.7% (inactive),106% (inactive),97% (inactive),106% (inactive),62.2,126% (inactive),1.59% (inactive),115% (inactive),5% (inactive),1.87% (inactive),-17.3% (inactive),-7.05% (inactive),101% (inactive),-0.19 (inactive),-3% (inactive),-3.11% (inactive)
COc1ccc(S(N)(=O)=O)cc1C(N)=O,100% (inactive),105% (inactive),97.8% (inactive),101% (inactive),97% (inactive),62,195% (inactive),-0.45% (inactive),106% (inactive),0% (inactive),1.47% (inactive),13.4% (inactive),-1.59% (inactive),91.1% (inactive),0.02 (inactive),11% (inactive),-4.64% (inactive)
CCCC(CCC)C(=O)OC1C[C@H]2CC[C@@H](C1)[N+]2(C)C (stereo partly specified),95.2% (inactive),132% (inactive),93.9% (inactive),80.9% (inactive),94.9% (inactive),59.5,155% (inactive),14.2% (inactive),108% (inactive),7% (inactive),-2.34% (inactive),-1.17% (inactive),0.47% (inactive),101% (inactive),0.27 (inactive),9% (inactive),3.28% (inactive)
COc1ccc(O)c(C2=Nc3ccccc3N=C(c3ccccc3)C2)c1,94.6% (inactive),126% (inactive),116% (inactive),71.5% (inactive),85.2% (inactive),58.3,139% (inactive),-10% (inactive),96.7% (inactive),4% (inactive),-11.7% (inactive),13% (inactive),-3.39% (inactive),96.9% (inactive),0.34 (inactive),12% (inactive),2.46% (inactive)
